Assay results published in PubChem BioAssay (Tox21).
Several values for one entry are separate records, joined by “and”; a condition that tells them apart may be missing. Identical values can stand only once. Records with an inconclusive call do not appear. A call without a number means that no potency is given here. A number with no mark means an inactive call. Activity calls are given as the source filed them. Calls come from the whole dose curve; as a rule, active = well fitted cell-killing curve with a large enough effect in the repeat runs; inconclusive = weak or mixed curves, or effect the other way; inactive = no such curve, though single readings can be large or run the other way.
Potency is the fitted concentration of half-maximal effect.

Test: qHTS assay to identify small molecule antagonists of the sonic hedgehog signaling (Shh) pathway - cell viability counter screen (AID 1259367); note: nearly all actives have a fitted effect of over 55% in size
Details: NIH/3T3 Gli1-Luc viability, CellTiter-Fluor, 24 h; series mostly up to 92.4 µM
Source text: National Center for Advancing Translational Sciences [NCATS]
NIH Chemical Genomics Center [NCGC]
U.S. Environmental Protection Agency [EPA]
National Institutes of Environmental Health Sciences [NIEHS]
National Toxicology Program [NTP]
U.S. Food and Drug Administration [FDA]
The sonic hedgehog (Shh) pathway is essential for normal embryonic development. Dysregulation of the Shh pathway can cause severe developmental defects in organs. Therefore chemicals that interfere with the pathway are potential developmental toxicants. A cell line designated 3T3Gli1-Luc (DMB/OARSA/CFSAN/FDA, Laurel, MD), a NIH/3T3 derived clone containing stably integrated Gli1-Luc reporter is used to detect chemical interference of the Shh pathway, by changes in the expression of the firefly Luc gene under the control of the Gli1 transcriptional response element. This cell line was used to screen Tox21 libraries for identifying and prioritizing the potential developmental toxicants that interfere Shh pathway. Conditioned medium-stimulated mode was used to screen for chemicals inhibiting Shh signaling. The cytotoxicity of the compounds was tested in parallel by measuring the cell viability using CellTiter-Fluor assay system (Promega, Madison, WI) in the same wells.
Tox21 Assay Protocol Summary:
3T3 Gli1-Luc cells were dispensed at 2,000 per well in 5uL of culture medium into white solid bottom 1536-well plates (Greiner Bio-One, Monroe, NC) using a Multidrop Combi (Thermo Scientific, Waltham, MA) dispenser. The assay plates were incubated at 37 C and 5% CO2 for 4hr, and then 23nL of compounds dissolved in DMSO and positive control were transferred using a Pintool station (Wako, San Diego, CA). The compound transfer was followed by the addition of 1ul conditioned medium or assay buffer using two separate tips of Flying Reagent Dispenser (FRD, Aurora Discovery, San Diego, CA). The assay plates were incubated at 37C and 5% CO2 for 24hr. For viability read, after 23hr of compound treatment, 1uL of CellTiter-Fluor reagent (Promega Corporation, Madison, WI) was added to each well of the assay plates using Flying Reagent Dispenser (FRD, Aurora Discovery, San Diego, CA) and incubated the assay plates at 37C for 1hr. The fluorescence signal was quantified using a ViewLux plate reader (Perkin Elmer, Shelton, CT).
With C[C@@H]1C[C@H]2[C@@H]3CCC4=CC(=O)C=C[C@]4(C)[C@@]3(F)[C@@H](O)C[C@]2(C)[C@@]1(O)C(=O)COC(=O)c1ccncc1 the Potency was “inactive”.
With c1cc(CCCc2ccncc2)ccn1 the Potency was “inactive”.
With CN(C)c1ccc(CCO)cc1 the Potency was “inactive”.
With Cc1nn(C)c(Oc2ccccc2)c1/C=N/OCc1ccc(C(=O)OC(C)(C)C)cc1 the Potency was “inactive”.
Molecule O=C(O)CNCC(=O)O has a viability change, negative = cytotoxic of 3.32% [at 8.39 µM].
For COc1ccc(C)cc1[N+](=O)[O-], the Potency was “inactive”.
For CC1=CC=C(C(C)C)CC1, the Potency was “inactive”.
For CCOc1ccc(N)c([N+](=O)[O-])c1, the Potency was “inactive”.
For CNCCCCOc1ccccc1Cc1ccccc1, the Potency was “inactive”.
For C=CC(=O)OCCOCCOCCOCCOC(=O)C=C, the Potency was 19.4 µM (active) and 27.1 µM (active).
In the case of O=C(O)C1(C(=O)Nc2ccc(Cl)cc2Cl)CC1, the Potency is reported as “inactive”.
For CC(=O)NO, the Potency was “inactive”.
In the case of O=C(O)c1nc(Cl)c(Cl)c(Cl)c1Cl, the Potency is reported as “inactive”.
In the case of COc1ccnc(CS(=O)c2nc3ccc(OC(F)F)cc3[nH]2)c1OC (stereo not given), the Potency is reported as “inactive”.
With COc1ccc2cccc(CCNC(C)=O)c2c1 the Potency was “inactive”.
With CCOC(=O)Cc1cccc2ccccc12 the Potency was “inactive”.
For Cc1cccc(Nc2ccccc2)c1, the Potency was “inactive”.
With CC(=O)c1cccc([N+](=O)[O-])c1 the Potency was “inactive”.
With C=C(C)C(=O)OCC the Potency was “inactive”.
With O=C1OC(CN2CCOCC2)CN1/N=C/c1ccc([N+](=O)[O-])o1 (stereo not given) the Potency was “inactive”.
For Nc1ccc(N)c2c1C(=O)c1ccccc1C2=O, the Potency was 10.9 µM (active).
In the case of COC(C)OC, the Potency is reported as “inactive”.
For CCCn1cnc2c1c(=O)n(CCCCC(C)=O)c(=O)n2C, the Potency was “inactive”.
In the case of CCN(CC)c1ccc2c(-c3ccccc3C(=O)O)c3ccc(=[N+](CC)CC)cc-3oc2c1, the Potency is reported as 3.44 µM (active).
With CC(C)Cc1ccc(C(C)C(=O)OCc2ccccn2)cc1 (stereo not given) the Potency was “inactive”.
In the case of O=[N+]([O-])c1ccc2[nH]ncc2c1, the Potency is reported as “inactive”.
In the case of CCCCCCCCCCCCN1CCCCCC1=O, the Potency is reported as “inactive”.
In the case of CC(C)OC(=O)C(C)N(C(=O)c1ccccc1)c1ccc(F)c(Cl)c1 (stereo not given), the Potency is reported as “inactive”.
With CC(=O)[O][Al][O]C(C)=O the Potency was “inactive”.
In the case of CCCCCCCCO[C@@H]1O[C@H](CO)[C@@H](O)[C@H](O)[C@H]1O, the Potency is reported as “inactive”.
With CCC(C)(C)CC the Potency was “inactive”.
For Cc1cc(C(=O)O)ccc1[N+](=O)[O-], the Potency was “inactive”.
For O=C1OC(=O)C2C3C=CC(C3)C12 (stereo not given), the Potency was “inactive”.
In the case of C=CCOc1ccccc1OCC(O)CNC(C)C (stereo not given), the Potency is reported as “inactive”.
With CCCCC(CC)COC(=O)CCCCCCCCC(=O)OCC(CC)CCCC (stereo not given) the Potency was “inactive”.
With O=CC1CC=CCC1 (stereo not given) the Potency was “inactive”.
In the case of CCOC(=O)C(=O)CCc1ccccc1, the Potency is reported as “inactive”.
With S=C([S-])NCCNC(=S)[S-].[Mn+2] the Potency was “inactive”.
In the case of Nc1ccc(S(=O)(=O)Nc2ccccc2)cc1, the Potency is reported as “inactive”.
For ClCCOCCOCCCl, the Potency was “inactive”.
